The whole screen tested about 5,500 compounds, of which about 2,000 (36%) were called active. Not shown: some 18% with an inconclusive outcome. Rule as the data show it: active = normalized growth mostly below about 0.91 (no sharp cut-off); inconclusive = no clear call, values can overlap the other calls; inactive = mostly above about 0.92. This is one part of the list.
Assay: chemical genetic growth profiling, strain panel (AID 1159580);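 also: tested at 20 µM; growth read once vehicle control cultures reached saturation at 30 °C; 1 = growth at the plate median or of vehicle wells; lower values mean less growth of the strain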
Settings: growth OD

Measured: normalized growth

CCCC1O[C@@H]2CC3C4CCC5=CC(=O)C=CC5(C)C4[C@@H](O)CC3(C)[C@]2(C(=O)CO)O1 (some centres not stated)
inactive: S. cerevisiae deletion strains, locus YJR075W, strain HOC1, active compounds read low 1 | S. cerevisiae deletion strains, locus YKL009W, strain mrt4, active compounds read low 1.03 | S. cerevisiae deletion strains, locus YKL068W, active compounds read low 1 | S. cerevisiae deletion strains, locus YKL085W, strain MDH1 (second series), active compounds read low 0.994 | S. cerevisiae deletion strains, locus YKL085W, strain MDH1, active compounds read low 0.994 | S. cerevisiae deletion strains, locus YKL160W, strain elf1, active compounds read low 1.01 | S. cerevisiae deletion strains, locus YKL190W, strain CNB1, active compounds read low 0.995 | S. cerevisiae deletion strains, locus YKR001C, strain vps1, active compounds read low 0.997 | S. cerevisiae deletion strains, locus YKR026C, strain gcn3, active compounds read low 1.01 | S. cerevisiae deletion strains, locus YKR091W, strain srl3, active compounds read low 1 | S. cerevisiae deletion strains, locus YLL001W, strain dnm1, active compounds read low 1.02 | S. cerevisiae deletion strains, locus YLL026W, active compounds read low 1.01 | S. cerevisiae deletion strains, locus YLL041C, strain sdh2, active compounds read low 1.01 | S. cerevisiae deletion strains, locus YLR027C, strain aat2, active compounds read low 1 | S. cerevisiae deletion strains, locus YLR039C, strain RIC1, active compounds read low 1.02 | S. cerevisiae deletion strains, locus YLR058C, strain SHM2, active compounds read low 1 | S. cerevisiae deletion strains, locus YLR102C, strain apc9, active compounds read low 1.02 | S. cerevisiae deletion strains, locus YLR113W, strain HOG1, active compounds read low 0.931 | S. cerevisiae deletion strains, locus YLR221C, strain rsa3, active compounds read low 0.986 | S. cerevisiae deletion strains, locus YLR258W, strain gsy2, active compounds read low 1.02 | S. cerevisiae deletion strains, locus YLR262C, strain YPT6 (second series), active compounds read low 1 | S. cerevisiae deletion strains, locus YLR262C, strain YPT6, active compounds read low 1 | S. cerevisiae deletion strains, locus YLR268W, strain sec22, active compounds read low 1 | S. cerevisiae deletion strains, locus YLR320W, strain mms22, active compounds read low 1.01 | S. cerevisiae deletion strains, locus YLR330W, strain CHS5, active compounds read low 1 | S. cerevisiae deletion strains, locus YLR342W, strain FKS1 (second series), active compounds read low 1.02 | S. cerevisiae deletion strains, locus YLR342W, strain FKS1, active compounds read low 1.01 | S. cerevisiae deletion strains, locus YLR357W, strain rsc2, active compounds read low 1.03 | S. cerevisiae deletion strains, locus YLR370C, strain arc18, active compounds read low 1.01 | S. cerevisiae deletion strains, locus YLR371W, strain rom2, active compounds read low 1.02 | S. cerevisiae deletion strains, locus YLR384C, strain iki3, active compounds read low 1.01 | S. cerevisiae deletion strains, locus YLR418C, strain cdc73, active compounds read low 0.978 | S. cerevisiae deletion strains, locus YML016C, strain PPZ1, active compounds read low 1.01 | S. cerevisiae deletion strains, locus YML032C, strain rad52, active compounds read low 1.04 | S. cerevisiae deletion strains, locus YML120C, strain ndi1, active compounds read low 1 | S. cerevisiae deletion strains, locus YML124C, strain tub3, active compounds read low 1.01 | S. cerevisiae deletion strains, locus YMR058W, strain fet3, active compounds read low 1 | S. cerevisiae deletion strains, locus YMR078C, strain ctf18, active compounds read low 1.02 | S. cerevisiae deletion strains, locus YMR125W, strain sto1, active compounds read low 1 | S. cerevisiae deletion strains, locus YMR129W, active compounds read low 1.01 | S. cerevisiae deletion strains, locus YMR205C, strain PFK2, active compounds read low 1 | S. cerevisiae deletion strains, locus YMR223W, strain ubp8, active compounds read low 1.03 | S. cerevisiae deletion strains, locus YMR231W, strain pep5, active compounds read low 1.01 | S. cerevisiae deletion strains, locus YMR263W, strain SAP30, active compounds read low 0.999 | S. cerevisiae deletion strains, locus YMR307W, strain GAS1, active compounds read low 1.06 | S. cerevisiae deletion strains, locus YNL067W, strain RPL9B, active compounds read low 0.99 | S. cerevisiae deletion strains, locus YNL071W, strain lat1, active compounds read low 1 | S. cerevisiae deletion strains, locus YNL128W, strain TEP1, active compounds read low 1 | S. cerevisiae deletion strains, locus YNL153C, strain GIM3, active compounds read low 0.992 | S. cerevisiae deletion strains, locus YNL183C, strain NPR1, active compounds read low 0.962 | S. cerevisiae deletion strains, locus YNL209W, strain ssb2, active compounds read low 1.02 | S. cerevisiae deletion strains, locus YNL233W, strain BNI4, active compounds read low 1.01 | S. cerevisiae deletion strains, locus YNL248C, strain rpa49, active compounds read low 1.04 | S. cerevisiae deletion strains, locus YNL250W, strain rad50, active compounds read low 1.02 | S. cerevisiae deletion strains, locus YNL271C, strain bni1, active compounds read low 1.02 | S. cerevisiae deletion strains, locus YNL298W, strain CLA4, active compounds read low 1.02 | S. cerevisiae deletion strains, locus YNL307C, strain MCK1, active compounds read low 1.03 | S. cerevisiae deletion strains, locus YNL322C, strain KRE1 (second series), active compounds read low 1.01 | S. cerevisiae deletion strains, locus YNL322C, strain KRE1, active compounds read low 1 | S. cerevisiae deletion strains, locus YNR049C, strain mso1, active compounds read low 0.997 | S. cerevisiae deletion strains, locus YNR052C, strain pop2, active compounds read low 1.02 | S. cerevisiae deletion strains, locus YOL006C, strain TOP1, active compounds read low 1 | S. cerevisiae deletion strains, locus YOL012C, strain htz1 1.19 | S. cerevisiae deletion strains, locus YOL147C, strain pex11, active compounds read low 1.02 | S. cerevisiae deletion strains, locus YOR001W, strain rrp6, active compounds read low 0.975 | S. cerevisiae deletion strains, locus YOR061W, strain CKA2, active compounds read low 1 | S. cerevisiae deletion strains, locus YOR069W, strain VPS5, active compounds read low 1 | S. cerevisiae deletion strains, locus YOR070C, strain gyp1, active compounds read low 1.01 | S. cerevisiae deletion strains, locus YOR080W, strain dia2, active compounds read low 0.999 | S. cerevisiae deletion strains, locus YOR083W, strain WHI5, active compounds read low 0.991 | S. cerevisiae deletion strains, locus YOR106W, strain vam3, active compounds read low 1.03 | S. cerevisiae deletion strains, locus YOR136W, strain idh2, active compounds read low 1.03 | S. cerevisiae deletion strains, locus YOR144C, strain elg1, active compounds read low 1.01 | S. cerevisiae deletion strains, locus YOR184W, strain ser1, active compounds read low 1.05 | S. cerevisiae deletion strains, locus YOR231W, strain MKK1, active compounds read low 0.961 | S. cerevisiae deletion strains, locus YOR265W, strain rbl2, active compounds read low 1 | S. cerevisiae deletion strains, locus YOR270C, strain vph1, active compounds read low 1.06 | S. cerevisiae deletion strains, locus YOR290C, strain snf2, active compounds read low 1.03 | S. cerevisiae deletion strains, locus YOR316C, strain cot1, active compounds read low 1.02 | S. cerevisiae deletion strains, locus YPL051W, strain arl3, active compounds read low 0.998 | S. cerevisiae deletion strains, locus YPL055C, strain LGE1, active compounds read low 0.999 | S. cerevisiae deletion strains, locus YPL078C, strain atp4, active compounds read low 1.02 | S. cerevisiae deletion strains, locus YPL106C, strain sse1, active compounds read low 1.08 | S. cerevisiae deletion strains, locus YPL240C, strain hsp82, active compounds read low 0.995 | S. cerevisiae deletion strains, locus YPL241C, strain CIN2, active compounds read low 0.998 | S. cerevisiae deletion strains, locus YPL256C, strain CLN2, active compounds read low 1.03 | S. cerevisiae deletion strains, locus YPR119W, strain clb2, active compounds read low 1.01 | S. cerevisiae deletion strains, locus YPR141C, strain kar3, active compounds read low 1.02 | S. cerevisiae deletion strains, locus YPR163C, strain tif3, active compounds read low 1.03 | S. cerevisiae deletion strains, locus YPR167C, strain met16, active compounds read low 1.02 | S. cerevisiae deletion strains, strain wtn01, active compounds read low 0.984 | S. cerevisiae strains, strain wild type, active compounds read low 0.999
